LmPK inh = LmPK (Leishmania mexicana) enzyme inhibition | AID 1721 | 290,000 tested, 0.37% active | purified LmPK, Kinase-Glo ATP luminescence, 1 h | Potency, µM (titrated, usually from 57.5 µM), without a hit: at the highest dose activity change, negative = inhibition, usual class: inhibitors
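Purified LmPK (0.1 nM) converted ADP (0.1 mM) to ATP with PEP (0.5 mM) in imidazole buffer pH 7.2 with KCl and MgCl2, 1 h at room temperature. ATP was read by Kinase-Glo luminescence; data normalized to uninhibited and no-enzyme controls.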
FBPA Giardia inh = inhibitors of Giardia lamblia fructose-1,6-bisphosphate aldolase. A8B2U2. purified Giardia FBPA. Potency, µM (titrated, usually from 59.6 µM), for inactives: at the highest dose activity, negative = inhibition, hits mostly inhibitors. 290,000 tested, 0.71% active; note: nearly all actives have a fitted effect of over 55% in size
Target sequence (A8B2U2 whole entry, looked up): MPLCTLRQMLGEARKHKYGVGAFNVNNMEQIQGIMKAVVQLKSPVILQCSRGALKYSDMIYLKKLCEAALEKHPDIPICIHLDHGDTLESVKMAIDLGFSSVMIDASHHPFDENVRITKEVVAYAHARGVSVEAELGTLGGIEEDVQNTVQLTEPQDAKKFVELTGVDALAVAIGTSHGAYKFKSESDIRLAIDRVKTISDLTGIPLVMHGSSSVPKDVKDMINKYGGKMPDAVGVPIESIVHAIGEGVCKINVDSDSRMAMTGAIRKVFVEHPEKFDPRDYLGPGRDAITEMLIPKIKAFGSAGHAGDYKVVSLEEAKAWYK
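Giardia FBPA (40 nM reagent) was preincubated 10 min at RT with compound (up to 57.5 uM final), then substrate plus GAPDH/TPI/NAD/arsenate coupling system with diaphorase/resazurin was added; resorufin fluorescence (525/598 nm) was read after 20 min.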
TbPYK inhibitor = blocks Trypanosoma brucei pyruvate kinase; TbPYK enzyme, Kinase-Glo Plus ATP luminescence, 45 min; Potency, µM (doses to about 76.8 µM), inactives show top-dose activity, negative = inhibition, most hits filed as inhibitors; 410,000 tested, 0.12% active; Q57TT1; AID 624173; note: nearly all actives have a fitted effect of over 50% in size
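ADP (130 uM final) triggers the TbPYK reaction after compound addition; incubation is 45 min at room temperature. Kinase-Glo Plus is then added and luminescence imaged. Normalized data are fitted to concentration-effect curves.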
RE007 growth inh = less growth of the S. pombe RE007 Vpr strain; 360,000 tested, 0.21% active; S. pombe RE007 Vpr strain, BacTiter-Glo ATP luminescence, 24 h; Potency, µM (titrated, usually from 92.2 µM), without a hit: at the highest dose activity change, negative = less growth, hits mostly inhibitors; active = well fitted falling curve with a large enough effect; inconclusive = small, poorly fitted or top-dose-only effect; inactive = no such curve, though single readings can be large or run the other way; note: nearly all actives have a fitted effect of over 50% in size
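Fission yeast strain RE007, carrying one chromosomally integrated HIV-1 vpr copy, was seeded at OD 0.01 in PMG+AL medium with 23 nL pinned compound. After 24 h at 30 °C and 99% humidity, viability was read by BacTiter-Glo luminescence.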
* hit, by the source's call; ! = not active in a repeat; [ ] = remark or other dose. Most compounds without a hit are left out; they make up all but 0.95% or so of the library. Unless noted, calls come from the whole dose curve; as a rule, active = well fitted curve in the direction sought with a large enough effect; inconclusive = small, poorly fitted or top-dose-only effect, or another doubt; inactive = no such curve, though single readings can be large; an effect the other way counts as inactive or inconclusive. % is set by controls: 0 for no effect and ±100 for the full control effect; potency is the fitted concentration of half-maximal effect.

Results for NC(=O)C1CCN(c2ccc(S(=O)(=O)N3CCCCC3)cc2[N+](=O)[O-])CC1 ?
TbPYK inhibitor: -20%; RE007 growth inh: 0%

What do the screens show for `Cc1cc(N2CCOCC2)c(F)cc1C(=O)c1ccccc1`?
LmPK inh: 3%; FBPA Giardia inh: 5%; TbPYK inhibitor: 0%; RE007 growth inh: 13µM*

Results for CSCCC(C(=O)Nc1c(C)cccc1C)n1c(-c2cc(C)cs2)nc2ccccc21 (stereo unspecified) ?
RE007 growth inh: 5%

What do the screens show for `CCOc1ccccc1NS(=O)(=O)c1cccs1`?
LmPK inh: 2%; FBPA Giardia inh: 14µM*; TbPYK inhibitor: 4%; RE007 growth inh: -12%

Results for Cc1cccc2cc(C#N)c(NCc3ccccc3)nc12 ?
LmPK inh: 4%; FBPA Giardia inh: 18µM*; TbPYK inhibitor: 7%; RE007 growth inh: -1%

Results for O=c1c(Cl)c(NCCCO)cnn1-c1nc2ccccc2[nH]1 ?
LmPK inh: 14µM*; FBPA Giardia inh: -1%; TbPYK inhibitor: inconclusive; RE007 growth inh: inconclusive

What do the screens show for `CCc1ccccc1NC(=S)NNC(=O)c1ccccc1Cl`?
LmPK inh: -6%; FBPA Giardia inh: 4%; TbPYK inhibitor: -2%; RE007 growth inh: 4%

How did COC(=O)c1cc(-c2ccc(C)o2)nc2ccccc12 do in these assays?
LmPK inh: -13%; FBPA Giardia inh: -15%; TbPYK inhibitor: 22µM*; RE007 growth inh: 11µM*

What do the screens show for `Cc1cc(N=Nc2ccc(C)c(N=Nc3cc(C)c(N)cc3N)c2)c(N)cc1N`?
LmPK inh: 20µM*; FBPA Giardia inh: inconclusive; TbPYK inhibitor: -4%; RE007 growth inh: -15%

What do the screens show for `CCN(CC)C(=O)c1cc([N+](=O)[O-])cc2c1-c1ccc([N+](=O)[O-])cc1C2=C(C#N)C#N`?
LmPK inh: -1%; FBPA Giardia inh: 7.1µM*; TbPYK inhibitor: -1%; RE007 growth inh: -3%

What do the screens show for `CCOC(=O)CCc1c(C)nc(SCc2ccc(C(=O)O)cc2)c(C#N)c1C`?
LmPK inh: 0%; FBPA Giardia inh: 20%; TbPYK inhibitor: -2%; RE007 growth inh: -1%

Results for CCOc1ccc2nc(NC(=O)c3ccccn3)sc2c1 ?
LmPK inh: inconclusive; FBPA Giardia inh: inconclusive; TbPYK inhibitor: -11%; RE007 growth inh: 14µM*

Results for O=C(COc1ccc2c(c1)OCO2)Nc1ccccc1C(F)(F)F ?
LmPK inh: -1%; FBPA Giardia inh: 0%; TbPYK inhibitor: 2%; RE007 growth inh: -12%

Results for COc1ccc(N=CC2=C(O)c3ccccc3C2=O)cc1 ?
LmPK inh: 3.2µM*; FBPA Giardia inh: 2%; TbPYK inhibitor: -20%; RE007 growth inh: 16%

How did CCOc1cc(CNc2ccc(O)cc2)cc(Br)c1OCc1ccccc1F do in these assays?
LmPK inh: -3%; FBPA Giardia inh: inconclusive; TbPYK inhibitor: inconclusive; RE007 growth inh: inconclusive

How did O=C1CCCC2=C1C(c1ccc(O)c(O)c1)c1c(ccc3ncccc13)N2 (stereo unspecified) do in these assays?
LmPK inh: 3%; FBPA Giardia inh: 6.3µM*; TbPYK inhibitor: 18µM*; RE007 growth inh: -2%

How did Cc1ccc2oc3c(c(=O)c2c1)C(c1ccc(F)cc1)N(Cc1ccc2c(c1)OCO2)C3=O (stereo unspecified) do in these assays?
TbPYK inhibitor: -8%

How did O=C(Cc1csc(N2CCOCC2)n1)N/N=C/c1ccc(O)c(O)c1O do in these assays?
LmPK inh: -2%; FBPA Giardia inh: 7.9µM*; TbPYK inhibitor: -4%; RE007 growth inh: 12%

Results for Cc1ccccc1OCCOC(=O)c1ccc(S(=O)(=O)N2CCCC2)cc1 ?
TbPYK inhibitor: 2%; RE007 growth inh: 7%

What do the screens show for `c1ccc(OCCSc2nnc3sc4ccccc4n23)cc1`?
LmPK inh: -24%; FBPA Giardia inh: 18µM*; TbPYK inhibitor: -9%; RE007 growth inh: -5%

How did Cc1cc(C)n(C2=NS(=O)(=O)c3ccccc32)n1 do in these assays?
LmPK inh: 13µM*; FBPA Giardia inh: -2%; TbPYK inhibitor: -1%; RE007 growth inh: 11%

Screens as filed in PubChem.
